ChEMBL document CHEMBL1157539, “Thousands of chemical starting points for antimalarial lead identification” (Nature, 2010)

The compounds below were run on Plasmodium falciparum (assay: GSK_TCMDC: Inhibition of Plasmodium falciparum 3D7 in whole red blood cells, using parasite LDH activity as an index of growth. Test compounds present at 2uM).
Type: functional

Row | Structure (SMILES) | Inhibition
1 | CCNc1cc(C(=O)N[C@@H](Cc2ccccc2)[C@H](O)CNC(C)(C)CCCC(C)C)cc(N2CCCC2=O)c1.O=CO | 100%
2 | O=C(Nc1ccc2c(c1)CCN(C1CCC1)CC2)c1cn(-c2ccccc2)nc1-c1ccccc1.O=C(O)C(F)(F)F | 100%
3 | COc1ccc(-c2ccc(CNC3Cc4ccccc4C3)cc2)cc1S(=O)(=O)NCCN1CCCC1.O=C(O)C(F)(F)F | 100%
4 | O=C(c1ccc(F)c(F)c1)N1CCOC(CCN2CCC(c3ccccc3)CC2)(c2ccc(Cl)c(Cl)c2)C1 (stereo unspecified) | 89%
5 | COc1ccc2nccc([C@@H](O)CN3CCC(NC(=O)/C=C/c4cccc(-c5ccccc5)c4)CC3)c2c1 | 98%
6 | CC(C)C[C@H](NC(=O)c1ccc(OCCN2CCOCC2)cc1)C(=O)N[C@H](/C=N/N(C)C(=O)c1ccccc1)CCc1ccccc1 | 91%
7 | Cc1[nH]c2ccc(NS(C)(=O)=O)cc2c1C1CCN(CCC2CCN(C(=O)/C=C/c3ccc(Cl)c(Cl)c3)CC2)CC1 | 100%
8 | CCC(C)C(COC(=O)c1cc(OC)c(OC)c(OC)c1)N(C)CCN(C)C(COC(=O)c1cc(OC)c(OC)c(OC)c1)C(C)CC.Cl (stereo unspecified) | 84%
9 | O=C(O)C(F)(F)F.O=S(=O)(NCCN1CCCC1)c1ccc(-c2cccc(CNCc3ccc(F)cc3)c2)cc1 | 100%
10 | CCOc1cc2c(cc1S(=O)(=O)c1ccc(COc3ccc(C(F)(F)F)cc3)cc1)CCN(C)CC2.Cl | 87%
11 | CCNc1nc(OCC(F)(F)F)nc(N(c2ccccc2)c2ccccc2)n1 | 100%
